BL2 CD40 inh = inhibitors of CD40-induced NF-kB signaling, primary screen, BL2 cells, luciferase reporter, single point; inhibition, % at 10 µM; CD40L-induced, 4 h; actives 0.94% (n = 83,000); AID 1053188, 2014;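 active = mean inhibition of at least 50% with a set share of replicates also reaching that level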
Numbers stand for hits; - = inactive; [ ] = another dose, or the depositor's remark. The entries come from a sample that favours hits as a whole.

SMILES	BL2 CD40 inh
N#C[C@H]1[C@H](c2ccccc2C2=CCCC2)[C@@H](CO)N1C(=O)NC1CCCC1	-
COc1ccccc1N1CCN(c2ccc(-c3ccccc3)nn2)CC1	53
CN(C)C(=O)c1ccc(-c2ccc3c(c2)[C@H]2[C@H](CCN2C(=O)C2CC2)[C@@H](CO)N3C)cc1	-
CC(C)(C)S(=O)N1Cc2cc(C(=O)NCCCN3CCOCC3)nc(-c3cccc(-c4cccc(F)c4)c3)c2[C@H]1CCO (stereo partly drawn)	-
COc1ccccc1C#Cc1ccc([C@H]2[C@@H](C#N)N(C(=O)C3CCC3)[C@@H]2CO)cc1	-
Nc1ncnc2c1ncn2CCNCCc1ccccc1	-
C/C(=N\OCC(=O)Nc1nc2ccccc2s1)c1ccccc1	-
COc1ccc(C(=O)N2C[C@H]3[C@@H](c4ccccc42)[C@H](CO)N3Cc2ccc3c(c2)OCO3)cc1	-
CN(C[C@H]1N[C@@H](CO)[C@@H]1c1ccc(-c2cccc(F)c2)cc1)S(C)(=O)=O	-
C[C@@H]1CN([C@@H](C)CO)C(=O)c2c(c3ccccc3n2C)-c2ccccc2CO[C@H]1CN(C)Cc1ccc(O)cc1	-
O=C(O)CCN1C(=O)/C(=C\c2ccncc2)SC1=S	-
C=C1C(=O)OC2C=C(CO)CCC=C(CO)CC(OC(=O)C(C)C)C12 (stereo not drawn)	87
Cc1nc(-c2ccc(F)cc2)c(CC(=O)N(C)CC(=O)Nc2cccc(F)c2)s1	54
c1ccc(-c2nc(NCCCn3ccnc3)c3ccccc3n2)cc1	-
O=C(C[C@H]1C[C@@H]2c3cc(NC(=O)NC4CCCCC4)ccc3O[C@@H]2[C@H](CO)O1)NC1CCCCC1	-
c1ccc(CN2CCN(c3nc(-c4ccccn4)nc4ccccc34)CC2)cc1	-
COc1ccc(-c2cc(-c3ccccc3)c(C#N)c(S(C)=O)n2)cc1 (stereo not drawn)	76
O=C(C[C@@H]1CC[C@H]2[C@@H](COC[C@@H](O)CN2Cc2cc(F)ccc2F)O1)NCc1ccc(Oc2ccccc2)cc1	51[25 µM]
CC(=O)N(C)C[C@@H]1Oc2ccccc2C(=O)N(C)C[C@@H]1C	-
O=C1c2cccnc2C(=O)N1C1CCCCC1	-
CC=Cc1ccc2n(c1=O)C[C@H]1[C@H](CO)[C@@H](C(=O)NCc3cccc(OC)c3)N[C@@H]21 (mixture of isomers)	-
O=C(C[C@H]1C[C@@H]2c3cc(NC(=O)NC4CCCCC4)ccc3O[C@@H]2[C@@H](CO)O1)NCC1CC1	-
CC(=O)c1sc2ccccc2c1OC(=O)c1ccco1	-
CCOC(=O)c1cn2nc(N3CCCC3)ccc2n1	-
O=C(Nc1cccc(F)c1)N1C[C@@H]2N[C@H](C1)C2c1ccc(-c2ccccc2F)cc1 (stereo partly drawn)	-
SMILES	BL2 CD40 inh
O=C1c2ccccc2-c2nc3ccccc3cc21	-
O=C(C[C@@H]1CC[C@@H]2[C@H](COC[C@@H](O)CN2CCC(F)(F)F)O1)NCc1ccc(Oc2ccccc2)cc1	-
O=C(Nc1ccccc1)N1CC(=O)N2[C@H](CO)[C@H](c3ccc(C#CC4CCCC4)cc3)[C@H]2C1	-
CN1c2ccc(-c3ccccc3F)cc2[C@H]2[C@H](CCN2S(=O)(=O)c2ccc(F)cc2)[C@H]1CO	-
COc1ccc(-c2cc(-c3ccccc3)c(-c3ccccc3)nn2)cc1	-
N#Cc1ccc(-c2ccc3c(c2)[C@H]2[C@H](CCN2C(=O)C2CCC2)[C@@H](CO)N3)cc1	-
CN(CC(=O)N1CCCCC1)S(=O)(=O)c1ccc(Cl)cc1	-
COc1ccccc1S(=O)(=O)N(C)C[C@@H]1OCc2ccccc2-c2c(n(C)c3ccccc23)C(=O)N([C@@H](C)CO)C[C@@H]1C	-
CNC[C@@H]1Oc2ccc(NC(=O)Cc3cn(C)c4ccccc34)cc2C(=O)N([C@@H](C)CO)C[C@@H]1C	-
O=C(CC(=O)c1ccccc1)c1ccccc1	-
O=C(Nc1cccc(S(=O)(=O)N2CCCCC2)c1)c1cccs1	-
COc1ccccc1NC(=O)N1C[C@@H]2[C@H](c3ccccc31)[C@@H](CO)N2C(=O)C1CC1	-
Cc1ccc(S(=O)(=O)N[C@@H]2CC[C@H](CCNC(=O)C3CCCC3)O[C@H]2CO)cc1	-
COc1ccc(NC(=O)N2C[C@@H]3N[C@H](C2)C3c2ccc(-c3cncnc3)cc2)cc1 (stereo partly drawn)	-
c1csc(C2=NNC(=NC3CCCCC3)SC2)c1	-
COc1cccc(-c2ccc(C3[C@@H]4CN(C(=O)C5CCC5)C[C@H]3N4)cc2)c1 (stereo partly drawn)	-
O=C(Nc1ccccc1)c1ccc(-c2ccc([N+](=O)[O-])cc2)o1	-
N#C[C@H]1[C@@H](c2ccc(C3=CCCC3)cc2)[C@H](CO)N1C(=O)c1cccc(F)c1	-
CN1C(=O)c2cc(NC(=O)C3CCCCC3)ccc2OC[C@@H]2O[C@H](CC(=O)NC3CCCC3)CC[C@H]21	-
Cc1cc(NCCCN2CCOCC2)n2c(nc3ccccc32)c1C#N	-
CC(=O)Nc1ccc2c(c1)CC(=O)N(C)C[C@H](C)[C@H](CN(C)C(=O)NC(C)C)O2	-
COc1cccc(/C=N/Nc2ccc(C(=O)O)cc2)c1O	96
CCCNC(=O)N1[C@H](CO)[C@@H]2c3ccccc3N(C(=O)NC(C)C)C[C@@H]21	-
CCC(=O)N1[C@@H](CO)[C@@H](c2ccccc2)C12CN(C(=O)Nc1ccccc1F)C2	-
CCCN1[C@@H]2c3ccc(-c4ccccc4)c(=O)n3C[C@@H]2[C@@H](CO)[C@@H]1C(=O)N1CCOCC1	-
SMILES	BL2 CD40 inh
COc1ccc(N=C2NN=C(c3ccc4c(c3)OCCO4)CS2)cc1	-
O=C1c2ccccc2C(=O)C1c1ccc2ccccc2n1	52
Cc1ccc(-c2cc(C(=O)N(C)CC(=O)Nc3ccccc3Br)c3ccccc3n2)o1	55
COC(=O)c1ccc(CSc2nc3ccccc3c(=O)n2-c2ccccc2)o1	-
O=C(C[C@@H]1C[C@H]2c3cc(NC(=O)c4cccnc4)ccc3O[C@H]2[C@H](CO)O1)NCCc1ccccc1	-
COc1ccc2c3c([nH]c2c1)[C@@H](CO)N(C(=O)c1cccnc1)CC31CN(C(=O)Nc2cccc(F)c2)C1	-
CN(Cc1ccccc1)C(=O)COC(=O)c1cncc(Br)c1	-
N#CC1(NC(=O)COC(=O)c2ccc(Cl)nc2)CCCCC1	-
CS(=O)(=O)N1[C@@H](CO)[C@@H](c2ccccc2)C12CN(Cc1cc(F)ccc1F)C2	-
c1cc2nncn2nc1N1CCCC1	-
CN(C)C(=O)c1cccc(-c2ccc3n(c2=O)C[C@@H]2[C@@H](CO)[C@H](C(=O)NCC(F)(F)F)[C@H]3N2C)c1	-
O=C(N[C@H]1CC[C@H](CCNC(=O)C2CCCC2)O[C@@H]1CO)c1ccccn1	-
Cc1[nH]c2ccccc2c1C1=CC(=O)C=CC1=O	91
C=C(CN(C)C)C(=O)c1ccc(C)cc1C	92.8
CCN(CC)CCCNc1nc2ccccc2c2[nH]c3ccc(OC)cc3c12	103.3
N#Cc1cccc(-c2ccc3c(c2)[C@H]2[C@H](CCN2C(=O)CN2CCOCC2)[C@@H](CO)N3)c1	-

Assay outcomes from PubChem BioAssay.
